Data as given in PubChem BioAssay (NCATS).
Inconclusive results are not listed. Activity calls are given as the source filed them. Calls follow the shape of the dose curve; as a rule, active = well fitted inhibition curve with a large enough effect; inconclusive = small, poorly fitted or top-dose-only effect; inactive = flat fitted curve, though single readings scatter.

test: qHTS to identify inhibitors of the type 1 interferon - major histocompatibility complex class I in skeletal muscle: primary screen against the NCATS Pharmaceutical Collection (AID 1347407); settings: human skeletal muscle cells, IFN-b-induced MHC-I HiBiT luminescence, 24 h; series mostly up to 45.9 µM; activity change, negative = inhibition: at the top concentration;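 also: luminescence of HiBiT knocked into endogenous HLA-B as interferon-induced MHC class I level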
How it was run: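 Cells were seeded with 4 ng/ml IFN-beta, incubated 1 h, then dosed with compounds over eight 1:5 steps up to 46 uM final. After 24 h at 37 C, HiBiT lytic reagent was added and luminescence read after 10 min lysis in the dark.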
% is scaled to controls: 0 for no effect and ±100 for the full control effect.

SMILES	activity change, negative = inhibition
CCCN(CCC)CCc1c[nH]c2ccccc12	-14.4% [at 92.2 µM] (inactive)
CN(C)CCc1c[nH]c2cccc(O)c12	-2.28% [at 92.2 µM] (inactive)
CN1C(=O)CN=C(c2ccccc2)c2cc([N+](=O)[O-])ccc21	-11.4% (inactive)
CCc1cc(OC)c(C[C@H](C)N)cc1OC	-18.4% [at 92.2 µM] (inactive)
NCc1cccnc1	-6.39% (inactive)
CCNc1nc(Cl)nc(NCC)n1	-2.39% (inactive)
O=C(O)CCCCCCNC1c2ccccc2CCc2ccccc21	6.72% (inactive)
COc1ccc2[nH]cc(CCN(C(C)C)C(C)C)c2c1	-9.3% [at 92.2 µM] (inactive)
CCC(=O)OC1(c2ccccc2)CCN(C)CC1	-27.4% [at 92.2 µM] (inactive)
C[C@]12CC[C@H]3[C@@H](CCC4=CC(=O)CC[C@@]43C)[C@@H]1CC[C@@H]2C(=O)O	5.16% (inactive)
CN1C(=O)CN=C(c2ccccc2)c2cc(Cl)ccc21	-15.8% (inactive)
COc1ccc(OC)c(CC(C)N)c1 (stereo not given)	-16% [at 92.2 µM] (inactive)
C[C@H]1CNCCc2ccc(Cl)cc21	13.2% (inactive)
COc1cc(CC(C)N)c(OC)cc1Br (stereo not given)	-11.2% [at 92.2 µM] (inactive)
C[N+](C)(C)CCOC(=O)C(O)(c1ccccc1)c1ccccc1	5.18% (inactive)
CCc1ccc(C2CCNCC2)cc1	-4.69% (inactive)
COCC(=O)N(c1c(C)cccc1C)C(C)C(=O)OC (stereo not given)	1.33% (inactive)
CC[C@H](O)C(C[C@H](C)N(C)C)(c1ccccc1)c1ccccc1	-12.7% [at 92.2 µM] (inactive)
CCCC(C)C1(CC)C(=O)N=C(S)NC1=O (stereo not given)	4.04% (inactive)
CCOC(=O)NC(O)C(Cl)(Cl)Cl (stereo not given)	-8.31% (inactive)

SMILES	activity change, negative = inhibition
CC(=O)OC1(c2ccccc2)CCN(CCc2ccccc2)CC1	-16.5% [at 92.2 µM] (inactive)
CCC1(CC)C(=O)NC(=O)NC1=O	-0.186% (inactive)
Oc1c(Br)cc(Br)cc1Br	-3.36% (inactive)
CC(CC(C#N)(c1ccccc1)c1ccccc1)N(C)C (stereo not given)	-8.45% [at 92.2 µM] (inactive)
CCN(CC)C(C)C(=O)c1ccccc1 (stereo not given)	-0.729% (inactive)
CCN1CCCC1CNC(=O)C(O)(c1ccccc1)c1ccccc1 (stereo not given)	3.46% (inactive)
COc1cc(N)c(Cl)cc1C(=O)NC1CN2CCC1CC2 (stereo not given)	-0.546% (inactive)
O=C1NCN(c2ccccc2)C12CCN(CCCOc1ccc(F)cc1)CC2	-4.69% (inactive)
C[C@H](CN1CCOCC1)C(C(=O)N1CCCC1)(c1ccccc1)c1ccccc1	-33.8% [at 154 µM] (inactive)
ClCCCN1CCN(c2cccc(Cl)c2)CC1	0.567% (inactive)
c1cc2c(c(N3CCNCC3)c1)OCCO2	1.83% (inactive)
CN1C[C@@H](NS(=O)(=O)N(C)C)C[C@@H]2c3cccc4c3c(cn4C)C[C@H]21	-5.16% (inactive)
CNC(C)Cc1ccc2c(c1)OCO2 (stereo not given)	-0.845% [at 92.2 µM] (inactive)
C[C@H]1C(=O)O[C@@H]2CCN3CC=C(COC(=O)[C@](C)(O)[C@]1(C)O)[C@H]23	3.26% (inactive)
CCOC(C(=O)OCCN(C)C)(c1ccccc1)c1ccccc1	31.5% (inactive)
COc1cc(CC(C)N)cc2c1OCO2 (stereo not given)	-2.05% [at 92.2 µM] (inactive)
COP(=S)(OC)Oc1ccc(Sc2ccc(OP(=S)(OC)OC)cc2)cc1	-21.8% (inactive)
CCN(CC)CCOC(=O)C(C)(c1ccccc1)c1ccccc1	1.29% (inactive)
O=C(CCl)c1ccc(Cl)cc1Cl	-1.19% (inactive)
CCC(OC(C)=O)C(CC(C)NC)(c1ccccc1)c1ccccc1 (stereo not given)	-29% [at 92.2 µM] (inactive)
